In the supplement of paper PMC13380429:

What follows are molecules tested on Vero E6 infected with SARS-CoV-2 (assay: SARS-CoV-2 infection rate relative to infected DMSO; higher = more infection, active = 60 or less). Details: 24 h.

SMILES	SARS-CoV-2 infection rate
C[N+](C)(C)CCCCCNCC12CC3CC(CC(C3)C1)C2 (10 µM)	112% (inactive)
CNC[C@H](O)c1ccc(O)c(O)c1 [epinephrine] (10 µM)	104% (inactive)
CC(C)(N)CC12CC3CC(CC(C3)C1)C2 [somantadine] (10 µM)	96% (inactive)
COc1cc([C@@H]2c3cc4c(cc3[C@@H](O[C@@H]3O[C@@H]5CO[C@@H](C)O[C@H]5[C@H](O)[C@H]3O)[C@H]3COC(=O)[C@H]23)OCO4)cc(OC)c1O [etoposide] (10 µM)	104% (inactive)
COc1ccc(NS(=O)(=O)c2ccc(N)cc2)nn1 [sulfamethoxypyridazine] (10 µM)	110% (inactive)
CC(C)C(=O)Oc1ccc(CO)cc1[C@H](CCN(C(C)C)C(C)C)c1ccccc1 [fesoterodine] (10 µM)	108% (inactive)
O=C(Nc1cccnc1)c1cc(-c2ccnc(F)c2)ccc1OCc1ccccc1 (10 µM)	114% (inactive)
Nc1nccc2c1ncn2C1C=C(CO)C(O)C1O (stereo not given) [3-deazaneplanocin-A] (10 µM)	112% (inactive)
COC[C@@H](c1ccc(C(F)(F)F)cc1)N1CCN(C2(C)CCN(C(=O)c3c(C)ncnc3C)CC2)C[C@@H]1C [vicriviroc] (10 µM)	100% (inactive)
CC(C)N(CCCCOCC(=O)NS(C)(=O)=O)c1cnc(-c2ccccc2)c(-c2ccccc2)n1 [selexipag] (10 µM)	116% (inactive)
CCCCCCCCCCC(C)(C)C(=O)Nc1c(OC)cc(OC)cc1OC (10 µM)	111% (inactive)
c1ccc(CC2=NCCN2)cc1 [tolazoline] (10 µM)	99.5% (inactive)
C[C@@H]1CN(Cc2ccc(F)cc2)CCN1C(=O)COc1ccc(Cl)cc1NC(N)=O (10 µM)	112% (inactive)
CC(SC(=O)c1cccs1)C(=O)NCC(=O)O (stereo not given) [stepronin] (10 µM)	113% (inactive)
NC(=O)CN1CC(c2ccccc2)CC1=O (stereo not given) [phenylpiracetam] (10 µM)	94% (inactive)
CO[C@@H]1COCC[C@@H]1N[C@@H]1CC[C@@](C(=O)N2CCc3ncc(C(F)(F)F)cc3C2)(C(C)C)C1 (10 µM)	113% (inactive)
NC[C@H]1O[C@H](O[C@H]2[C@H](O)[C@@H](O[C@H]3O[C@H](CO)[C@@H](O)[C@H](N)[C@H]3O)[C@H](N)C[C@@H]2N)[C@H](N)C[C@@H]1O [tobramycin] (10 µM)	113% (inactive)
CCN1CCCC(OC(=O)C(c2ccccc2)c2ccccc2)C1 (stereo not given) [piperidolate] (10 µM)	106% (inactive)
CC(C)c1nc(N(C)S(C)(=O)=O)nc(-c2ccc(F)cc2)c1/C=C/[C@@H](O)C[C@@H](O)CC(=O)O [rosuvastatin] (0.833333 µM)	99% (inactive)
Cc1cc(C)c(NC(=O)C2CC3CCC2C3)c(C)c1 (stereo not given) (10 µM)	102% (inactive)
Cn1c2cc([S+](C)[O-])sc2c2cnn(Cc3cccc(N)c3)c(=O)c21 (stereo not given) (10 µM)	107% (inactive)
Cn1nnc(-c2ccc(-c3ccc(N4C[C@H](CO)OC4=O)cc3F)cn2)n1 [tedizolid] (10 µM)	100% (inactive)
CCOC(=O)[C@H](CCc1ccccc1)N[C@@H](C)C(=O)N1CCC[C@H]1C(=O)O [enalapril] (10 µM)	96.5% (inactive)
CC(COc1ccccc1)N(CCCl)Cc1ccccc1 (stereo not given) [phenoxybenzamine] (10 µM)	106% (inactive)
CCCCOc1cc(C(=O)NCCN(CC)CC)c2ccccc2n1 [cinchocaine] (10 µM)	88% (inactive)
CC(Cc1cccc(C(F)(F)F)c1)NCCOC(=O)c1ccccc1 (stereo not given) [benfluorex] (10 µM)	104% (inactive)
CC[C@H](C)n1cc(C)c2c(C(=O)NCc3c(C)cc(C)[nH]c3=O)cc(-c3ccc(N4CCNCC4)nc3)cc21 (10 µM)	109% (inactive)
O=S1(=O)c2cccc3cccc(c23)N1CCCN1CCN(c2ccc(F)cc2)CC1 [fananserin] (10 µM)	108% (inactive)
Nc1nc(=O)c2nc(CNc3ccc(C(=O)N[C@@H](CCC(=O)O)C(=O)O)cc3)cnc2[nH]1 [folic-acid] (10 µM)	102% (inactive)
CC(c1cc2ccccc2s1)N(O)C(N)=O (stereo not given) [zileuton] (10 µM)	98.5% (inactive)
